Source: PubChem BioAssay
Most compounds without a hit are left out; they make up all but 21% or so of the library.
Pf growth 96h: P. falciparum growth inhibition at 96 hours; P. falciparum luciferase reporter growth, 96 h; Potency, µM (top dose mostly 28.7 µM), actives largely listed as inhibitors; hit rate 6.9% among 320,000
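Compounds incubated with erythrocytes infected by luciferase-expressing P. falciparum (2% hematocrit, 0.05% parasitemia final) for 96 hours, 37 C in 5% CO2. Growth inhibition scored as decreased luciferase luminescence.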
Shiga toxin inh: blocks Shiga toxin action in Vero cells; inhibition, % at 38.7 µM; hit rate 9.2% among 290,000; Vero cells, Shiga toxin protein synthesis inhibition reporter; in the data active = inhibition mostly above about 28%, no sharp cut-off; inactive = mostly below about 43%
Pf growth 48h: P. falciparum growth inhibition at 48 hours (one generation); hit rate 5.9% among 310,000; AID 504832; P. falciparum luciferase growth in erythrocytes, 48 h; Potency, µM (titrated, usually from 28.7 µM), most hits filed as inhibitors
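Erythrocytes infected with P. falciparum carrying an integrated firefly luciferase reporter (2% hematocrit, 0.1% parasitemia final) were exposed to compounds in RPMI 1640 with 0.5% Albumax at 37 C, 5% CO2. Growth inhibition was scored as reduced luminescence.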
Cycloheximide cs: counter-screen for Shiga toxin inhibitors: cycloheximide protein synthesis inhibition | cell reporter, cycloheximide protein synthesis inhibition counterscreen | max response, % | hit rate 12% among 300,000; in the data active = max response mostly above about 13%, no sharp cut-off; inactive = mostly below about 14%; also: read at 38.3 µM for the half of the compounds with a filed dose
NS1 function inh: blocks influenza NS1 protein function; Potency, µM (titrated, usually from 46.1 µM); hit rate 0.4% among 270,000; AID 2326; calls by dose curve; also: actives are rising curves; nearly all actives have a fitted effect of over 50% in size
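Compounds were scored for reversing the slow growth caused by influenza A NS1 in S. cerevisiae, measured by optical density at 600 nm. Assay medium contained 2% galactose at pH 6.0; NS1-free yeast of the same strain were the positive control.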
A number is an active result; - = inactive; ? = inconclusive; . = not tested or not shown; + = active, no number; [ ] = another dose, or the depositor's remark. Unless noted, calls follow the shape of the dose curve; as a rule, active = well fitted inhibition curve with a large enough effect; inconclusive = small, poorly fitted or top-dose-only effect, or another doubt; inactive = no such curve, though single readings can be large or run the other way.

SMILES	Pf growth 96h	Shiga toxin inh	Pf growth 48h	Cycloheximide cs	NS1 function inh
COc1cccc(/C=C2\SC(=O)N(CCC(=O)N3CCCCC3CCO)C2=O)c1 (stereo unspecified)	10.4µM	-	?	-	-
Nc1nc2ccccc2n1C(=O)c1ccc(F)cc1	-	-	-	16	-
CCO[C@H]1OC(C(=O)N2CCCCCCC2)=C[C@@H](c2coc3ccccc3c2=O)[C@@H]1CCCO	?	-	-	-	-
O=C1/C(=C\c2ccc3c(c2)OCO3)CCC/C1=C/c1ccc2c(c1)OCO2	-	-	-	-	-
CCCc1cc(=O)n2nc(N3CCC(C(=O)N4CCN(c5cccc(OC)c5)CC4)CC3)sc2n1	-	-	?	-	-
Cc1ccc2c(c1)CCCN2C(=O)c1cccs1	.	-	?	-	-
CC(=O)c1ccc(NC(=O)Nc2ccc3c(c2)nc(C)n3C)cc1	-	81	?	34	-
CN(C(=O)COC(=O)c1c2c(nc3ccccc13)CCCC2)c1c(N)n(Cc2ccccc2)c(=O)[nH]c1=O	8.28µM	.	13.1µM	.	.
CCCCCCN=C1CC(C)(C)CC(=O)/C1=C(/O)CCC	6.57µM	-	?	-	-
COc1ccc(C(=O)Nc2nccs2)cc1	-	.	-	29.0	-
COc1ccc(C(=O)NNC(=O)C2=NN(c3ccccc3)C(=O)CC2)cc1	-	-	-	-	-
CN(Cc1cccc(Cl)c1)C(=O)C1CCC(=O)N(C2CC2)C1 (stereo unspecified)	-	-	-	-	-
Cc1ccccc1NC(=S)NCc1ccc2c(c1)cc(C)n2C	-	-	-	-	?
COCCNC(=O)CCc1nnc(Cc2ccc(-c3ccccc3)cc2)o1	12µM	-	-	-	-
COc1ccc2[nH]c(-c3ccc(F)cc3F)cc(=O)c2c1	.	+	.	26	.
C#CCOCCOCCOCCNc1nc(N2CCN(C(=O)[C@H]([C@@H](C)CC)n3cc(CCCCN)nn3)CC2)nc(N2CCN(C(=O)[C@H](CCCCN)n3cc(CC(C)O)nn3)CC2)n1 (stereo partly specified)	-	.	-	.	.
COc1ccc(-n2cnc3c(cnn3CCC#N)c2=N)cc1	-	-	.	-	-
Cc1ccc(OCc2cc(C(=O)N(CCO)Cc3cccs3)no2)cc1C	-	160	-	51	-
CCOC(=O)Cc1csc(NC(=S)NC(=O)c2ccccc2Br)n1	-	-	-	20.5	-
CN(C)CCCNc1cc(-c2ccccc2)nc2cc(-c3cccc(F)c3)nn12	-	-	?	-	-
CC(C(=O)Nc1ccc(OCc2ccccc2)cc1)N1CCCC1 (stereo unspecified)	-	33	-	28	.
Cc1cc(C(=O)COc2cccnc2[N+](=O)[O-])c(C)n1-c1ccccc1	-	56	-	59	-
Cc1cc(=O)[nH]c(SCC(=O)Nc2cccc(C(F)(F)F)c2)n1	.	-	-	-	-
O=C(COc1ccccc1)OCC(=O)c1ccc(S(=O)(=O)N2CCCCC2)cc1	-	.	-	.	.
CC(CCc1ccccc1)NC(=O)CN1CCN(c2ccc(O)cc2)CC1 (stereo unspecified)	?	-	?	-	.
SMILES	Pf growth 96h	Shiga toxin inh	Pf growth 48h	Cycloheximide cs	NS1 function inh
Cc1cccnc1NC(=O)Nc1cccc(C(F)(F)F)c1	.	-	-	-	-
O=C(/C=C/c1ccccc1)NC1CCSC1=O (stereo unspecified)	10.4µM	70.0	-	38.5	-
CCN1C(=O)c2cccc3c(S(=O)(=O)N(C(=O)c4ccncc4)c4ccc(OC)cc4)ccc1c23	13.1µM	-	14.7µM	-	?
Cc1ccc(NC(=O)CSc2nnc(CNC(=O)c3ccco3)o2)cc1	-	-	-	-	.
O=[N+]([O-])c1ccc2nc(-c3ccccc3)[nH]c2c1	?	-	-	42	-
O=C(O)c1c2c(nc3ccccc13)-c1ccccc1CC2	-	-	-	-	-
Cc1ccc(S(=O)(=O)CC(CN2CCCCC2)N2CCCCC2)cc1 (stereo unspecified)	?	-	8.3µM	-	-
NC(=O)c1ccsc1NC(=O)c1ccc(S(=O)(=O)N2CCCC2)cc1	-	139	-	33	.
CCc1c(C)nc(SCC(=O)NNC(=O)c2ccco2)[nH]c1=O	?	39	-	30	-
O=C(CCCCl)Nc1nc(-c2ccc3c(c2)OCCO3)cs1	-	70	-	31	-
Clc1ccccc1OCCn1cnc2ccccc21	?	72	-	31	-
CC1CN(CC(O)COC(c2ccc(Cl)cc2)c2ccc(Cl)cc2)CC(C)O1 (stereo unspecified)	?	-	3.7µM	-	-
O=C(Nc1ccc2c(c1)OCCO2)C1CCCN(S(=O)(=O)c2cnc[nH]2)C1 (stereo unspecified)	-	-	-	-	-
CN(c1cccc(Cl)c1)S(=O)(=O)c1cccc(C(=O)NN2CCOCC2)c1	-	.	-	.	.
CC(=O)Nc1sc2c(c1C#N)CCCC2	?	-	-	-	-
O=C(C[n+]1ccc(/C=N/O)cc1)NC(=O)Nc1ccccc1	-	.	-	.	.
CCCCCOc1ccccc1C(=O)NCCC(=O)O	-	-	?	-	-
CC1(C)C2C(Cl)(Cl)C2(C)c2ccccc2N1C=O (stereo unspecified)	-	-	-	-	-
COc1ccc(-n2nc(C(=O)NCC(=O)N3CCC(C(N)=O)CC3)c3ccccc3c2=O)cc1	?	-	-	-	-
Cc1c(N=Cc2c(O)n(C)c(=O)c3ccccc23)c(=O)n(-c2ccccc2)n1C	-	-	-	-	-
CCCC(=O)NCCc1ccc(S(N)(=O)=O)cc1	-	-	.	-	-
CCN1CCc2c(sc(NC(=O)Cc3ccccc3)c2C(N)=O)C1	?	-	-	-	-
Cc1ccc(NC(=O)c2ccc(Cl)nc2)cc1	-	140	-	34	-
O=C(Cc1c(F)cccc1Cl)N(Cc1ccccc1)c1ccccn1	-	-	-	-	-
O=S(=O)(NC1CC1)c1ccc(Cl)cc1F	-	-	-	-	-
Cc1ccc(C2C3=C(CCCC3=O)Nc3c2c(C)nn3-c2ccccn2)o1 (stereo unspecified)	-	-	-	-	-
CC(NC(=O)N1CCOCC1)c1ccccc1 (stereo unspecified)	-	-	-	-	-
CCOC(=O)c1sc(NC(=O)CNCc2ccccn2)c(C(=O)OCC)c1C	0.41µM	-	1µM	-	-
CC(C)c1ccc(NC(=O)CCc2ccccc2)cc1	-	136	-	56	-
CC(C)[C@H](NC(=O)c1cccc(S(=O)(=O)N2CCOCC2)c1)C(=O)Nc1nc2ccccc2s1	10µM	+	15µM	26	-
